Measured values published in PubChem BioAssay AID1224856 (National Center for Advancing Translational Sciences (NCATS), 2016).
Records with an inconclusive call do not appear. Values without a mark were called inactive. The call rests on the fitted dose curve; in most records, active means well fitted curve in the direction sought with a large enough effect; inconclusive means small, poorly fitted or top-dose-only effect, or another doubt; inactive means no such curve, though single readings can be large or run the other way.

Experiment: Cell viability assay for measurement of the protective activity of small molecules against cell death caused by Zika virus infection in human astrocytes
Settings: human astrocytes ZIKV-induced death, ATP luminescence, 72 h; series mostly up to 46.1 µM; protection from virus-induced death: at the top concentration
Text: National Center for Advancing Translational Sciences [NCATS] Johns Hopkins University School of Medicine Florida State University Assay Overview: Zika virus infection causes cell death in certain cell types including human neural progenitor cells (hNPCs), astrocytes, and astrocytoma cell line (SNB-19). This cell viability assay measures the ATP content (level) in human astrocytes using a luminescence readout that is proportional to viable cell numbers. Decrease in the luminescence signal after Zika virus infection indicates the cell death caused by Zika virus. Small molecule inhibitors […] the decreased luminescence signal after Zika virus infection, indicating the protective effect of that small molecule on the cell death caused by Zika virus infection. This observed protective effect of small molecules against Zika virus induced cell death may result from inhibition of virus replication or cellular response to the virus infection.
Assay Protocol Summary: The medium for astrocytes contains AM basal medium (ScienCell, Cat.# 1801), AGS (ScienCell, Cat.# 1801), 10% FBS, and 1% Pen/Strep. The ATP content assay kit (PerkinElmer, Cat.# 6016731) was used to determine cell viability. The reagent was reconstituted and prepared as described by the manufacturer. Cells were seeded in 384- or 1536-well assay plates and cultured at 37 C with 5% CO2 for 16 to 20 hours. The typical cell seeding density in the 1536-well plate assay is 350 cells/well in 3 ul medium for astrocytes in the tissue cultured treated/PDL coated plates. Compounds were added to cells and incubated for one hour before addition of ZIKV solution to cells (2 FFU/cell). After incubation at 37 C with 5% CO2 for 72 hours, the reagent mixture of the ATP content assay kit was added to each well, followed by incubation at room temperature for 10 minutes. The luminescence intensity of the assay plates was measured using a ViewLux plate reader (PerkinElmer). […] The percentage inhibitions of the decreased cell viability by small molecule inhibitors were then calculated.

SMILES	protection from virus-induced death
O=C(OCc1ccccc1)c1ccc(O)cc1	-3.82%
CCOCCOC(=O)/C=C/c1ccc(OC)cc1	19%
CN1CC(=O)N2C(Cc3c([nH]c4ccccc34)[C@H]2c2ccc3c(c2)OCO3)C1=O (stereo not given in full)	-5.79%
CC(C(=O)O)c1ccc(C(=O)c2cccs2)cc1 (stereo not given)	5.45%
CC(C(=O)O)c1ccc(-c2ccccc2)c(F)c1 (stereo not given)	0%
O=C(/C=C/c1ccccc1)NCCO	-2%
O=S(=O)(CC1CS1)c1ccc(Oc2ccccc2)cc1 (stereo not given)	-1.15%
CC1=C(CO)C(=O)O[C@@H]([C@@H](C)[C@H]2CC[C@H]3[C@@H]4C[C@H]5O[C@]56[C@@H](O)C=CC(=O)[C@]6(C)[C@@H]4CC[C@]23C)C1	-0.531%
CCN1CCC(n2cc(CNc3cc(Cl)c4ncc(C#N)c(Nc5ccc(F)c(Cl)c5)c4c3)nn2)CC1	2.87%
O=C(O)Cc1ccc(-c2ccccc2)cc1	1.03%
CN(C)c1ccc(C(=C2C=CC(=[N+](C)C)C=C2)c2ccccc2)cc1	-10.5%
O=C1c2ccccc2C(=O)c2c1ccc(O)c2O	-3.51%
COc1ccc(-c2cc(=O)c3c(O)cc(O)cc3o2)cc1O	1.16%
COc1cc2nc(N3CCN(C(=O)C4CCCO4)CC3)nc(N)c2cc1OC (stereo not given)	3.64%
Oc1ccc(/C=C/c2cc(O)cc(O)c2)cc1	-6.36%
CC(=C(CCOC(=O)C(C)C)SSC(CCOC(=O)C(C)C)=C(C)N(C=O)Cc1cnc(C)nc1N)N(C=O)Cc1cnc(C)nc1N	-5.9%
C=CCCCCCCCCC(=O)O	3.75%
O=c1c2ccccc2[se]n1-c1ccccc1	-9.75%
O=c1cc(-c2ccccc2)oc2cc(O)cc(O)c12	0.394%
C/C(=N\O)c1ccc(OCC(=O)N2CCCCC2)cc1	-5.29%

SMILES	protection from virus-induced death
O=C(c1ccccc1)c1ccc2n1CCC2C(=O)O (stereo not given)	1.12%
[O-][n+]1ccccc1SSc1cccc[n+]1[O-]	-9.35% [at 88.3 µM]
Nc1c(S(=O)(=O)O)cc(Nc2ccc(Nc3nc(Cl)nc(Nc4ccc(S(=O)(=O)O)cc4)n3)c(S(=O)(=O)O)c2)c2c1C(=O)c1ccccc1C2=O	4.07%
O=c1[nH]nc(Sc2ncc([N+](=O)[O-])s2)n1-c1ccc2c(c1)OCCO2	-10.2%
CC(C)(C)OC(=O)CN(Cc1ccc(Cl)cc1)Cc1ccc([N+](=O)[O-])s1	4.94% [at 88.3 µM]
O=C1C=CC[C@@H]2[C@H]3CCCN4CCC[C@@H](CN12)[C@@H]34	0.303%
O=S(=O)(O)CCSSCCS(=O)(=O)O	4.4%
CC(C)c1ccc2oc3nc(N)c(C(=O)O)cc3c(=O)c2c1	-9.76%
CCOC1OC(=O)C[C@H]1NC(=O)[C@@H]1CCCN1C(=O)[C@@H](NC(=O)c1ccc(N)c(Cl)c1)C(C)(C)C (stereo not given in full)	1.13%
O=C(Nc1ccc(C(=O)O)c(O)c1)c1ccccc1	1.26%
CC(O)=C(C#N)C(=O)Nc1ccc(C(F)(F)F)cc1	-8.15%
COc1ccc(/C=C/C(=O)Nc2ccccc2C(=O)O)cc1OC	-3.37%
O=C1CCC[C@@H]2[C@H]3CCCN4CCC[C@@H](CN12)[C@@H]34	3.66%
CC(C)[N+](C)(CCC(C(N)=O)(c1ccccc1)c1ccccc1)C(C)C	2.09%
Nc1ccc2c(c1)CN1C(=O)c3ccccc3C1=N2	-6.32% [at 23.8 µM]
Clc1ccccc1-c1nc(-c2ccncc2)no1	-2.26%
COc1ccc(NC(=O)/C=C/c2ccc(Cl)cc2)cc1	7.03%
O=c1c2ccccc2nc2n1CCc1c-2[nH]c2ccccc12	17%
Cc1ccc(O)c(N=Nc2ccccc2)n1	-7.13%
CC(=NNC(=S)N1CCC1)c1ccccn1	-5.84%
